Test results published in PubChem BioAssay (Tox21).
Inconclusive results are not listed. Entries that show only a call come without a potency. Activity calls are given as the source filed them. Calls come from the whole dose curve; as a rule, active = well fitted cell-killing curve with a large enough effect in the repeat runs; inconclusive = weak or mixed curves; inactive = no such curve, though single readings can be large or run the other way.

Assay: qHTS assay to identify small molecule antagonists of the androgen receptor (AR) signaling pathway - cell viability counter screen (AID 743033; note: nearly all actives have a fitted effect of over 45% in size)
Settings: AR-bla HEK293 viability, CellTiter-Glo luminescence, 16 h; series mostly up to 58.5 µM
From the text: National Center for Advancing Translational Sciences [NCATS]
NIH Chemical Genomics Center [NCGC]
U.S. Environmental Protection Agency [EPA]
National Institutes of Environmental Health Sciences [NIEHS]
National Toxicology Program [NTP]
U.S. Food and Drug Administration [FDA]
Androgen receptor (AR), a nuclear hormone receptor, plays a critical role in AR-dependent prostate cancer and other androgen related diseases. Endocrine disrupting chemicals (EDCs) and their interactions with steroid hormone receptors like AR may cause disruption of normal endocrine function as well as interfere with metabolic homeostasis, reproduction, developmental and behavioral functions. To identify the compounds that inhibit AR signaling, GeneBLAzer AR-UAS-bla-GripTite cell line (Invitrogen, Carlsbad, CA, USA) containing a beta-lactamase reporter gene under control of an Upstream Activator Sequence (UAS) stably integrated into HEK293 cells was used to screen the Tox21 10K compound library. The cytotoxicity of the Tox21 compound library against the AR-bla cell line was tested in parallel by measuring the cell viability using CellTiter-Glo assay in the same wells.
Tox21 Assay Protocol Summary:
AR-bla cells were dispensed at 2,000 cells/5 uL of assay medium per well into black wall/clear-bottom 1536-well plates using a Multidrop Combi (ThermoFisher Scientific, Waltham, MA) dispenser. After the assay plates were incubated at a 37C and 5% CO2 for 4 hr, 23 nL of compounds dissolved in DMSO, positive controls or DMSO only was transferred to the assay plate by a Pintool station (Kalypsys, San Diego, CA), followed by addition of 1 uL of agonist (R1881) in culture medium using a Bioraptr Flying Reagent Dispenser (FRD) workstation (Beckman Coulter, Indianapolis, IN, USA). The plates were incubated at a 37C and 5% CO2 for 16 h. After 1 uL of LiveBLAzerTM B/G FRET substrate was added using a Bioraptr FRD, the plates were incubated at room temperature for 2 h and fluorescence intensity was measured by an Envision plate reader (PerkinElmer, Shelton, CT). For cell viability readout that measures cytotoxicity, 4 ul/well of CellTiter-Glo reagent was added into the assay plates using a Bioraptr FRD. After 30 min incubation at room temperature, the luminescence intensity in the plates was measured using a ViewLux (PerkinElmer) plate reader.
Potency is the fitted concentration of half-maximal effect.

| Structure (SMILES) | Potency |
| --- | --- |
| CC(CC(C#N)(c1ccccc1)c1ccccc1)N(C)C (stereo not given) | inactive |
| O=C(CCN1CC1)OCC(CO)(COC(=O)CCN1CC1)COC(=O)CCN1CC1 | inactive |
| ClCC(Cl)(Cl)Cl | inactive |
| CCCSC(=O)Cl | inactive |
| CN/C(=N\[N+](=O)[O-])NCC1CCOC1 (stereo not given) | inactive |
| CCCSP(=O)(OCC)Oc1ccc(Br)cc1Cl (stereo not given) | inactive |
| ClC(Cl)Br | inactive |
| CC(C)CC(N(C)C)C1(c2ccc(Cl)cc2)CCC1 (stereo not given) | inactive |
| O=[N+]([O-])c1ccc(CBr)cc1 | inactive |
| Cc1coc2c1CCC(C)C2 (stereo not given) | inactive |
| COC(=O)c1ccccc1S(=O)(=O)NC(=O)Nc1nc(C)cc(C)n1 | inactive |
| [As]#[In] | inactive |
| CSc1nc(N=[N+]=[N-])nc(NC(C)C)n1 | inactive |
| C[N+](C)=CCl | inactive |
| COc1ccc(C(=O)N2CCCC2=O)cc1 | 8.5 nM (active) |
| CCOP(=S)(OCC)Oc1ncn(-c2ccccc2)n1 | inactive |
| O=C1c2ccccc2C(=O)c2ccccc21 | inactive |
| CCOc1nc(C(Cl)(Cl)Cl)ns1 | inactive |
| CCCCc1c(C)nc(NCC)[nH]c1=O | inactive |
| O=C(Nc1ccccc1)N(Cc1ccc(Cl)cc1)C1CCCC1 | inactive |

| Structure (SMILES) | Potency |
| --- | --- |
| O=C(NCO)NCO | inactive |
| C=CCC1=C(C)[C@@H](OC(=O)[C@@H]2[C@@H](C=C(C)C)C2(C)C)CC1=O | inactive |
| CS(=O)(=O)c1cc(C(F)(F)F)ccc1C(=O)c1cnoc1C1CC1 | inactive |
| Nc1cnn(-c2ccccc2)c(=O)c1Cl | inactive |
| COc1cc(C[C@@H](C)N)c(OC)cc1C | inactive |
| N#CC(O)c1ccccc1 (stereo not given) | inactive |
| Cc1ncc(CNC(=O)N(CCCl)N=O)c(N)n1 | inactive |
| O=CNC(N1CCN(C(NC=O)C(Cl)(Cl)Cl)CC1)C(Cl)(Cl)Cl (stereo not given) | inactive |
| CCC1(c2ccccc2)C(=O)N=C(O)NC1=O (stereo not given) | inactive |
| Clc1cccc(N2CCNCC2)c1 | inactive |
| O=[N+]([O-])c1cc(Cl)c(Cl)c(Cl)c1 | inactive |
| [Cl][Sn]([Cl])([Cl])[Cl] | inactive |
| CN1C[C@@H](NS(=O)(=O)N(C)C)C[C@@H]2c3cccc4c3c(cn4C)C[C@H]21 | inactive |
| C[N+](=O)[O-] | inactive |
| O=NN1CCCCC1 | inactive |
| CCC(C)n1c(=O)[nH]c(C)c(Br)c1=O (stereo not given) | inactive |
| O=c1oc2ccccc2c(O)c1C1CCCc2ccccc21 (stereo not given) | inactive |
| O=C(CCCN1CCC(n2c(=O)[nH]c3ccccc32)CC1)c1ccc(F)cc1 | inactive |
| C=C(C)CN(CC)c1c([N+](=O)[O-])cc(C(F)(F)F)cc1[N+](=O)[O-] | inactive |
| O=C1OC(c2ccc(O)c(S(=O)(=O)O)c2)(c2ccc(O)c(S(=O)(=O)O)c2)c2c(Br)c(Br)c(Br)c(Br)c21 | inactive |
